This is an account of results in PubChem BioAssay.

Activity calls are given as the source filed them.

Assay [1] is described as follows: compounds binding Alexa647 anti-His antibody – biochemical, small-molecule microarray, 635 nm fluorescence, artefact control for SMM control protein annotation, primary screen (AID 1128).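 Also: score merges feature fluorescence with signal-to-noise for each printed compound spot.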 Particulars: higher = more signal.
Assay [2] deals with Human papillomavirus type 1a E7 protein (residues 1-88). The assay is described as follows: HPV1a E7 small-molecule binders, primary screen, biochemical, small-molecule microarray, residues 1-88, 635 nm (AID 1129). Particulars: small-molecule microarray binding, fluorescence 635 nm; higher = more signal.
In assay [3] the target is Focal adhesion kinase 1 (Homo sapiens) (UniProt Q05397). As to the kind of experiment: PTK2 protein binding on printed compound slides – biochemical, small-molecule microarray, 635/667 nm fluorescence, BSA, DTT, primary screen (AID 1130).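 Also: composite of spot emission at 667 nm and signal to noise over triplicate slides.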 The following applies: 635 nm fluorescence, higher = more signal.
Chain of Focal adhesion kinase 1 (Homo sapiens) (Q05397 whole entry, looked up): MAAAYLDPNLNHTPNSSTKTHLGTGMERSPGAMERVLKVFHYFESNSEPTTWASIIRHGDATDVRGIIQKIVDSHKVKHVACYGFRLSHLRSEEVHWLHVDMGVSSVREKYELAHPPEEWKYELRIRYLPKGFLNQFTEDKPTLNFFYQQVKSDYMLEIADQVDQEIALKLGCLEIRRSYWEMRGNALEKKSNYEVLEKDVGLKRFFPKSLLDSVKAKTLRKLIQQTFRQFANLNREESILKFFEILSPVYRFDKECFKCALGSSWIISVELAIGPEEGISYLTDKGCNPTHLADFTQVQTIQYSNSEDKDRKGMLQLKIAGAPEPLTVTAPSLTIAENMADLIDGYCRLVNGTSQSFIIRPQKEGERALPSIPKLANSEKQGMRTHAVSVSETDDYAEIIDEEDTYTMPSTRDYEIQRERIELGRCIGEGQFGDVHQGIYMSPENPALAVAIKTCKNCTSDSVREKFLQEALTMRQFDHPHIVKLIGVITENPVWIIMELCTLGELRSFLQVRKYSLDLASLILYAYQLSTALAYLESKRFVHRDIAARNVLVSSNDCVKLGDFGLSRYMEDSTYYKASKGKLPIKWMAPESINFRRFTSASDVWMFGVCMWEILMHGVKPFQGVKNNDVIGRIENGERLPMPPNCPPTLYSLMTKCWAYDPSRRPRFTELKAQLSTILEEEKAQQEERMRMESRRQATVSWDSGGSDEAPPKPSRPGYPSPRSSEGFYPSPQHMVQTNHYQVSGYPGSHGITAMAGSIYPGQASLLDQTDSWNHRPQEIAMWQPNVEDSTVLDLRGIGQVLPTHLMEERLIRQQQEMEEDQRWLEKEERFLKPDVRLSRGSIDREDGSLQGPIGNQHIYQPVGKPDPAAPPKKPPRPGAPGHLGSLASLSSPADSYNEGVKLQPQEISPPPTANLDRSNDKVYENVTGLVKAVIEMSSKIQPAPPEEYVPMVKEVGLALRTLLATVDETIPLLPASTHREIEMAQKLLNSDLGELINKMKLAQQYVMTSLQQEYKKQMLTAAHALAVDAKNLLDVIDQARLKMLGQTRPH
The subject of assay [4] is Fibrinogen (Alexa647-labelled). The assay is described as follows: Alexa647-fibrinogen binding to printed small molecules – biochemical, small-molecule microarray, 635/667 nm fluorescence, artefact control for SMM control-protein annotation, profiling panel (AID 1131).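 Also: z-score merges 667 nm fluorescence with per-spot signal-to-noise over triplicate slides.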 The following applies: fibrinogen-A647 binding fluorescence, higher = more signal.
Assay [5] deals with Follistatin (Homo sapiens) (UniProt P19883). As to the kind of experiment: FST protein binding to printed compounds – biochemical, small-molecule microarray, 635/667 nm fluorescence, primary screen (AID 1132). The following applies: 635 nm fluorescence, higher = more signal.
Chain of Follistatin (Homo sapiens) (P19883 whole entry, looked up): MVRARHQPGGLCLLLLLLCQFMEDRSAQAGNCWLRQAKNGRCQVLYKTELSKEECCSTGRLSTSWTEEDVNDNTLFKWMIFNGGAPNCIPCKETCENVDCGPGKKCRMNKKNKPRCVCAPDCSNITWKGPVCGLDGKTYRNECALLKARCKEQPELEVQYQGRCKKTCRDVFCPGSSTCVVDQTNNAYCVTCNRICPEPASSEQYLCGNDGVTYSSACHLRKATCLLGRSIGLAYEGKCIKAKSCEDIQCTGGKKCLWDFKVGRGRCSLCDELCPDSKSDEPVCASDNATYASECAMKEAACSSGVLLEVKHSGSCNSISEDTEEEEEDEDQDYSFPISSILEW
The target in assay [6] is Fibroblast growth factor 2 (Homo sapiens) (UniProt P09038). As to the kind of experiment: basic fibroblast growth factor binding to printed compounds – biochemical, small-molecule microarray, 635/667 nm fluorescence, primary screen (AID 1133). Particulars: FGF2, fluorescence 635/667, higher = more signal.
Chain of Fibroblast growth factor 2 (Homo sapiens) (P09038 whole entry, looked up): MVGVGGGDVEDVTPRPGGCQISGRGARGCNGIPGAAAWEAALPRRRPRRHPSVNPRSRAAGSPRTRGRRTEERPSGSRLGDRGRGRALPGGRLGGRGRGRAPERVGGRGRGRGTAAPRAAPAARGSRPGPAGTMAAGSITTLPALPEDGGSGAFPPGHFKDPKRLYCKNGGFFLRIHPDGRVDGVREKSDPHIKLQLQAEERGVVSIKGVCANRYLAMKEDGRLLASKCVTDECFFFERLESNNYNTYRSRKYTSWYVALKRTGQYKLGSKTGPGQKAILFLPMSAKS
Assay [7] can be described thus: JC-1 mitochondrial potential readout, lung cancer cells – cell-based, A549, JC-1 fluorescence, basal, 24 h, 100 nL, profiling panel (AID 1138).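 Also: A549 lung adenocarcinoma cells under basal conditions with no added stimulus; test concentration not given here.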 The following applies: higher = more signal.
Assay [8] relates to Lefty1. As to the kind of experiment: Lefty1 protein binding to printed compounds – biochemical, small-molecule microarray, 635/667 nm fluorescence, primary screen (AID 1139). The following applies: fluorescence 635/667, higher = more signal.
Assay [9] has as its system wheat germ agglutinin (Triticum aestivum), Alexa647-labelled. As to the kind of experiment: Alexa647-WGA lectin binding to printed small molecules – biochemical, small-molecule microarray, 635/667 nm fluorescence, artefact control for SMM control-protein annotation, profiling panel (AID 1140).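 Also: score merges 667 nm feature emission with signal to noise over triplicate slides.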 The following applies: WGA-A647 binding, 635 nm fluorescence, higher = more signal.

Assay [10] concerns the target Luciferin 4-monooxygenase (Photinus pyralis) (UniProt P08659). The assay is described as follows: inhibition of purified Photinus pyralis luciferase – biochemical, luminescence, purified enzyme, 2006 set, primary screen (AID 1141).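 Also: cell-free assay with purified firefly luciferase at 100 ng per well in PBS; test concentration not given here.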 Particulars: purified firefly luciferase, SteadyGlo luminescence, 30 min; higher = more signal, called active from +8 up or from −8 down.

Chain of Luciferin 4-monooxygenase (Photinus pyralis) (P08659 whole entry, looked up): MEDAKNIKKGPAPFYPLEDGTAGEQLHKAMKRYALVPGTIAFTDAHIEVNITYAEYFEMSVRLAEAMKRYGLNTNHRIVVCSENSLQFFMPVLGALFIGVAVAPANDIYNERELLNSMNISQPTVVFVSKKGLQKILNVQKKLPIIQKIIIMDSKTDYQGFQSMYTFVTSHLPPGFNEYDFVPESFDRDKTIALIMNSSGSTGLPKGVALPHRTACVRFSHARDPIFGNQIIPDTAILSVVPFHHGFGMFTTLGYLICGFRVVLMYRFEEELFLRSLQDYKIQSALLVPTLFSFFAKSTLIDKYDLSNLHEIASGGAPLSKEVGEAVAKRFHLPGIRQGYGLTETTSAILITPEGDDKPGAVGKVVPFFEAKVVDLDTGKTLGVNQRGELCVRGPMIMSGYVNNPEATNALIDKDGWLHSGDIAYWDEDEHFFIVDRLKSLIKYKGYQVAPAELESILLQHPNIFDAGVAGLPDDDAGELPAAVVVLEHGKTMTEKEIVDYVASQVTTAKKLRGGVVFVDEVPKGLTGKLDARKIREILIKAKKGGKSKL

As for `C[C@H]1CC[C@H]2C(=O)O[C@H](CO)CN2[C@@H]1c1ccc(Br)cc1`, the composite z-score in [1] is -0.15; in [2], 0.015; in assay [3], 0.638; in [4] it was 0.0011; in assay [5], 0.0723; in assay [6], 0.103. Moreover, the composite z-score in assay [8] was 0.353; in assay [9], -0.004. In addition, the z-score in assay [7] was 0.69; in [10] it was -0.19 (inactive).
Take `COc1ccc(COC(=O)NN=C2C[C@@H](O)[C@@H](O)[C@@H]3[C@@H]4C(=O)N(c5cccc(Oc6ccccc6)c5)C(=O)[C@@H]4CC[C@H]23)cc1`: the composite z-score in assay [1] was 0.362; in [2] it was -0.476; in [3], 0.407; in assay [4], 0.744; in assay [5], -0.355; in assay [6], -0.603. In addition, the values for the composite z-score in assay [8] and in [9] were -0.258 and 0.916, respectively. For the same compound, the z-score is -0.593 in assay [7] and 0.911 (inactive) in assay [10].
For `CCCNC(=O)OC[C@H]1O[C@H](CCON=C2c3cc(OC)ccc3O[C@H](c3cccc(OC)c3)[C@H]2O)C=C[C@@H]1Oc1ccc(OC)cc1`, the composite z-score turned out to be 2.07 in assay [1]; 0.824 in assay [2]; 0.222 in assay [3]; 0.618 in [4]; 0.418 in [5]; 1.11 in [6]. Moreover, the composite z-score in assay [8] is 0.292; in assay [9], 0.228. The values for the z-score in assay [7] and in [10] were 1.2 and 0.652 (inactive), respectively.
In the case of `O=C(NN=C1C[C@@H](O)[C@@H](O)[C@@H]2[C@@H]3C(=O)N(Cc4ccccc4)C(=O)[C@@H]3CC[C@H]12)OCc1ccccc1`, the composite z-score was -0.136 in [1]; -0.0677 in assay [2]; 0.0773 in assay [3]; -0.265 in assay [4]; 0.387 in assay [5]; 0.388 in assay [6]. Also, the results for the composite z-score in assay [8] and in assay [9] were 0.617 and 0.0185, respectively. For the same compound, the z-score was 0.101 in [7] and 0.534 (inactive) in [10].
Regarding `CO[C@@H]1COC(=O)[C@@H]2CCCN2C(=O)[C@@H](C)COC(=O)CCC[C@H]1C`, the composite z-score in assay [1] amounted to 0.176; in assay [2], 0.0997; in assay [3], 0.154; in [4], 0.482; in [5] it was 0.529; in assay [6], 0.264. For the same compound, the composite z-score in [8] came out at 0.486; in [9], 0.2. Besides, the z-score was -0.601 in assay [7] and 0.173 (inactive) in assay [10].
`CCN1C(=O)[C@H]2[C@H]3[C@H](O)[C@H](O)CC(=NOCC(C)C)[C@H]3CC[C@H]2C1=O`: the composite z-score in assay [1] is 0.341; in assay [2] it was 0.551; in assay [3], -0.0956; in assay [4] it was -0.326; in assay [5], 0.818; in assay [6], 0.4. Besides, the values for the composite z-score in assay [8] and in [9] were 0.717 and -0.312, respectively. Besides, the z-score is -0.087 in [7] and 0.404 (inactive) in assay [10].
With `CC(C)=NO[C@H](C)c1cn([C@@H]2COC[C@H]2O)nn1`, the composite z-score worked out at 0.106 in assay [1]; 0.661 in [2]; 0.335 in assay [3]; 0.187 in [4]; 0.349 in assay [5]; 0.594 in assay [6]. In addition, the composite z-score in assay [8] is 0.718; in [9], -0.038. The z-score is 0.027 in [7] and 0.0821 (inactive) in assay [10].
`Cc1ccc2[nH]c3nc(CCCn4ccnc4-c4ccccc4)nnc3c2c1`: the composite z-score turned out to be 0.663 in [1]; 1.08 in assay [2]; 0.0863 in assay [3]; 0.826 in [4]; 0.757 in assay [5]; 1.19 in assay [6]. The results for the composite z-score in [8] and in assay [9] were 0.802 and 0.676, respectively. The z-score was 0.524 in [7] and 0.36 (inactive) in [10].
As to `CCOC(=O)[C@H](CC(C)C)NC(=O)CCC1CC(OC(=O)NCc2ccc3c(c2)OCO3)CC2(CCCC(COC(=O)NCCOc3ccccc3)O2)O1` (stereo not given in full), the composite z-score in assay [1] was 0.424; in assay [2] it was 1.17; in assay [3], 0.0776; in assay [4], 1.01; in assay [5], 0.829; in assay [6], 0.846. The composite z-score stood at 1.61 in [8] and 0.598 in assay [9]. For the same compound, the z-score in [7] was 0.574; in assay [10], 0.547 (inactive).
For `CCN1C(=O)[C@H]2[C@H]3[C@H](O)[C@H](O)CC(=NNC(=O)OCc4ccccc4)[C@@H]3CC[C@H]2C1=O`, the composite z-score in assay [1] is 0.545; in [2] it was -0.513; in assay [3] it was -0.116; in assay [4] it was 0.315; in assay [5] it was 0.0633; in assay [6], -0.0789. The composite z-score came out at 0.066 in assay [8] and 0.128 in [9]. Besides, the z-score in [7] is 0.207; in assay [10] it was 0.248 (inactive).
In the case of `COc1ccc(COC(=O)NN=C2C[C@@H](O)[C@@H](O)[C@@H]3[C@@H]4C(=O)N([C@@H](C)c5ccccc5)C(=O)[C@@H]4CC[C@@H]23)cc1`, the composite z-score in assay [1] was -0.253; in assay [2], 0.661; in [3] it was -0.313; in assay [4], 0.373; in [5], 0.244; in assay [6], 0.272. In addition, the composite z-score amounted to 0.244 in [8] and 0.242 in assay [9]. Also, the z-score in assay [7] is -0.304; in assay [10] it was 0.447 (inactive).
For the compound `CC(C)CON=C1C[C@@H](O)[C@@H](O)[C@@H]2[C@@H]3C(=O)N(c4ccc(F)cc4F)C(=O)[C@@H]3CC[C@@H]12`, the composite z-score in assay [1] turned out to be 0.663; in assay [2] it was 0.105; in [3], 0.156; in [4] it was 0.699; in assay [5], 0.585; in [6], 0.508. The composite z-score in assay [8] was 0.617; in assay [9], -0.0433. In addition, the z-score was -0.99 in assay [7] and 0.831 (inactive) in assay [10].
Regarding `CCOC(=O)CCN1C(=O)[C@H]2[C@H]3[C@H](O)[C@H](O)CC(=NOCC=C(C)CCC=C(C)C)[C@@H]3CC[C@H]2C1=O`, the composite z-score in assay [1] was -0.34; in assay [2], 0.741; in [3] it was -0.115; in [4], 0.7; in assay [5], 0.696; in assay [6], 0.884. In addition, the results for the composite z-score in assay [8] and in assay [9] were 0.537 and 0.132, respectively. Further, the z-score in [7] was 0.0237; in assay [10], 0.597 (inactive).
Turning to `C[C@@H]1CC[C@H]2C(=O)O[C@@H](CN=[N+]=[N-])CN2[C@H]1c1ccc(Br)cc1`, the composite z-score in assay [1] stood at 2.89; in assay [2], 1.15; in assay [3] it was 0.694; in assay [4], 0.952; in assay [5], 0.515; in assay [6], 0.376. In addition, the composite z-score came to 0.506 in assay [8] and 0.829 in assay [9]. The values for the z-score in assay [7] and in [10] were 0.285 and -1.59 (inactive), respectively.
On to `CC[C@@H](c1ccccc1)n1c(=O)n2n(c1=O)[C@H]1[C@H](O)[C@@H]3O[C@@H]3C(=NOCc3ccccc3)[C@H]1CC2`, for which the composite z-score was 0.274 in assay [1]; 0.0875 in assay [2]; -0.207 in assay [3]; 0.931 in [4]; 0.598 in [5]; 0.373 in assay [6]. The figures for the composite z-score in [8] and in assay [9] were 0.65 and 0.676, respectively. For the same compound, the z-score in assay [7] was -1.14; in assay [10], 0.0145 (inactive).
`COC(=O)CC=C[C@@H](C)[C@@H](C=NOC[C@@H](O)COCc1ccco1)OC`: the composite z-score was 1.46 in assay [1]; -0.464 in assay [2]; -0.354 in assay [3]; -1.2 in assay [4]; 1.15 in [5]; 0.509 in assay [6]. Besides, the composite z-score in assay [8] was 1.02; in assay [9], -0.83. Moreover, the figures for the z-score in [7] and in [10] were 0.662 and -1.3 (inactive), respectively.
In the case of `Cc1cc2c(nc1C)CCCCN2CC(O)CN1CCCc2nc(-c3ccc(Br)cc3)ccc21` (stereo not given), the composite z-score in assay [1] was 0.819; in assay [2], 0.582; in [3], 0.171; in [4] it was -0.564; in assay [5], 1.06; in [6], 0.709. The composite z-score was 0.998 in assay [8] and 0.765 in assay [9]. The z-score in assay [7] was 1.59; in assay [10], -0.802 (inactive).
